# Bioassay records from PubChem BioAssay.
# Shown are actives, neighbours in structure and some others; about 1.4% of the full set was active somewhere.
# FadD28 FP inh: blocks FadD28 binding to the bisubstrate probe | inhibition, % at 12.5 µM | 360,000 tested, 0.22% active | fluorescence polarization | AID 588549; in the data active = inhibition above about 8.5%, passing the limit was not always enough; inconclusive = no clear call, values can overlap the other calls
# PrP 5UTR inh: suppresses PrP 5' UTR mRNA reporter expression; cell-based PrP 5' UTR mRNA reporter, plate reader; inhibition, % (concentration not given with the values); 340,000 tested, 0.35% active; in the data active = inhibition above about 52%; note: 0 = median of the neutral control wells
# PrPC surface inh: reduces human prion protein on the cell surface. cell surface PrPC, TR-FRET read-out. inhibition, % at 13.8 µM. 370,000 tested, 0.43% active; in the data active = inhibition above about 24%; note: 0% = median of the test wells and 100% = reference compound wells
# PriA SSB inh: inhibitors of Klebsiella pneumoniae PriA binding to SSB C-terminal tail; AlphaScreen SSBct-PriA binding, biotinylated peptide; inhibition, % at 33 µM; 430,000 tested, 0.6% active; in the data active = inhibition mostly above about 37%, no sharp cut-off; inactive = mostly below about 20%;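 note: plate controls were negative control peptide for no effect and reference peptide for full effect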
# Vc quorum ag: induces V. cholerae light production without autoinducers. V. cholerae BH1578 lux reporter, luminescence, 6 h. activation, % at 18.7 µM. 350,000 tested, 0.16% active. AID 588436; in the data active = activation mostly above about 9.7%, no sharp cut-off; inconclusive = no clear call, values can overlap the other calls; inactive = mostly below about 3.7%
# * marks the source's active call; other numbers are inactive results; i = inactive; u = inconclusive; x = no result shown; + = active, no number; ! = not active in a repeat.
SMILES,FadD28 FP inh,PrP 5UTR inh,PrPC surface inh,PriA SSB inh,Vc quorum ag
CCOc1ccc(-c2ccc(SCC(=O)c3cccs3)nn2)cc1,x,x,x,-3.0,x
CCC(C(=O)NC1CCCCC1)n1c(SCc2ccccc2F)nc2ccncc21 (stereo unspecified),9.3*,-24.5,7.1,-1.4,-0.2
C[C@H](NC(=O)c1ccccc1)C(=O)Nc1nc(-c2ccccn2)cs1,-1.8,1.2,-2.8,61.9*,2.7
O=C(O)c1ccccc1N/N=C\c1ccnc2ccccc12,11.4*,16.5,-6.9,x,i
S=C1Nc2ccccc2CS1,-0.4,x,0.6,x,i
COc1ccc(C=NN=Cc2ccc(OC)cc2)cc1,x,x,x,-8.9,x
COc1ccc2c(/C=N/Nc3ccc(C(=O)O)cc3)c[nH]c2c1,13.8*,x,-15.4,x,i
COc1ccc(S(=O)(=O)N2CCCC2CNC(=O)C(=O)Nc2ccc(C)cc2)cc1 (stereo unspecified),-4.6,4.3,-0.5,-2.1,-0.2
CCN(CC)CCCNC(=O)c1nnc2n(c1=O)CCN2c1ccc(OC)cc1,x,x,x,-2.0,x
CC(=NN1CCN(Cc2ccccc2Cl)CC1)c1ccc([N+](=O)[O-])cc1,x,x,x,38.5*,x
COc1ccc2c(C=NNS(=O)(=O)c3ccc(C)cc3)c[nH]c2c1,x,x,x,0.0,x
CCc1cccc(C)c1N(C(=O)Cn1c(COC)nc2ccccc21)C(C)COC (stereo unspecified),-0.3,-23.0,-3.5,46.4*,-0.3
COc1ccc(Cc2nnc(SCC(=O)N3CCCCC3)o2)cc1,-3.5,-6.7,0.6,52.8*,-0.3
CCOC(=O)[C@]12Cc3cc(Cl)ccc3[C@H]1N(C1CCCCC1)C(=O)c1cc(OC)ccc12,x,x,46.8*,x,x
O=C(Nc1cnccn1)c1ccc(S(=O)(=O)N2CCCCCC2)cc1,x,x,x,3.0,x
CC(C)n1c(NCCO)nc2ccccc21,-0.4,-8.7,4.6,-9.0,i
Clc1cc2c(c3ncccc13)OCN(Cc1ccccc1)C2,x,x,x,89.0*,x
COc1ccccc1NC(=O)c1ccc2noc(-c3ccccc3)c2c1,x,x,x,-1.0,x
Cn1cccc1C=NNC(=O)C1COc2ccc(C(C)(C)C)cc2O1 (stereo unspecified),x,x,x,38.9*,x
C=CCn1c(O)c(N=O)c2ccccc21,-1.2,-18.8,1.2,-1.6,2.8
O=C(Nc1ccc(-c2ccc(N3CCCC3)nn2)cc1)c1cccc(F)c1,x,x,x,-2.0,x
CSCC[C@](C)(O)CNC(=O)c1ccsc1,x,x,x,-2.0,x
CCc1nnc(NC(=O)c2ccccc2Cl)s1,x,x,x,-4.0,x
CCCN1CCCc2cc(CCNC(=O)c3c(F)cccc3F)ccc21,x,x,x,54.0*,x
O=C(/C=C/c1ccco1)NC(=S)NNC(=O)c1cnccn1,x,x,x,65.6*,x
SMILES,FadD28 FP inh,PrP 5UTR inh,PrPC surface inh,PriA SSB inh,Vc quorum ag
COc1cc(C2C(C#N)=C(N)OC3=C2C(=O)CCC3)c([N+](=O)[O-])cc1OC (stereo unspecified),20.7*,-13.4,-14.0,9.1,-0.4
C1=C(c2sc3ccccc3c2-c2ccc(OCCN3CCOCC3)cc2)CCCC1,-3.3,-29.6,10.1,41.3*,i
CC(C)(C)c1ccc(C(=O)N/C(=C/c2ccco2)C(=O)NCCCn2ccnc2)cc1,x,x,x,63.2*,x
Cc1ccc(C(=O)NCCn2cc(SC(=N)N)c3ccccc32)cc1,x,x,x,39.0*,x
COc1ccc(-c2noc(CCC(=O)O)n2)cc1,-2.2,-48.3,-4.8,-11.1,-3.4
Cc1cccc(CCN=c2c([N+](=O)[O-])nn(-c3ccccc3)n2O)c1,-2.8,10.8,-19.2,39.5*,-0.3
Oc1ccc(CSc2ncccn2)c2cccnc12,x,x,x,76.0*,x
COc1cccc(-n2ccnc2SCC(=O)NCc2ccccc2)c1,-1.2,-23.8,2.1,7.1,25.0*
CC(C)(C)OC(=O)N1CCC(c2cc(C(N)=O)n[nH]2)CC1,x,x,x,39.0*,x
CCn1c(C2CCN(C(=O)CSCc3ccccc3)CC2)nn(CCOC)c1=O,x,x,x,-3.0,x
COc1ccc(/C=C/C(=O)N2CCN(CCN3C(=O)c4cccc5cccc(c45)C3=O)CC2)cc1,x,x,x,16.0,x
Fc1ccc(-[n+]2nc(Nc3ccccc3)sc2-c2c(Cl)cccc2Cl)cc1,-2.7,-23.8,1.7,45.5*,i
CC1CCN(c2cc(N3CCOCC3)c(F)cc2[N+](=O)[O-])CC1,-4.0,-7.6,-12.4,58.3*,i
CC(=O)c1c[nH]c(C(=O)NC2CCCCCC2)c1,2.4,-21.4,-1.3,-7.3,i
O=C(/C=C/c1ccco1)NCCSc1ncc(-c2ccc(Cl)cc2)[nH]1,x,x,x,30.0,x
Cc1ccc(S(=O)(=O)NC(=O)Nc2ccc(N(C)C)cc2)cc1,0.9,-32.6,-30.1,82.5*,-0.2
O=C(c1ccccc1Cl)N1CCN(c2ccc(-n3cccn3)nn2)CC1,x,x,x,-30.0,x
CSc1ncccc1C(=O)N1C2CCC1CC(S(=O)(=O)c1ccccc1)C2 (stereo unspecified),x,x,x,-7.0,x
N=c1n(Cc2ccccc2)c2ccccc2n1CC(O)c1ccco1 (stereo unspecified),13.5*,-2.8,-1.0,6.0,i
COc1cc(OC)nc(NC(=O)CS(=O)(=O)c2ccccc2)n1,-1.3,-20.8,1.5,-1.2,33.3*
Cc1cccn2c(=O)nc(SCC(=O)c3ccc(Cl)cc3)nc12,-0.7,0.9,7.4,1.1,89.3*
CCN(CC)c1ccc(NC(=S)NC(=O)C2CCC2)cc1,-2.0,-33.2,-0.2,55.2*,-0.6
CCCCCCCCCCSCc1ccc(O)c2ncccc12,x,x,x,57.0,x
Cc1noc(-c2ccc(N3CCCC(C(=O)NCc4nc5ccccc5n4C)C3)nc2)n1 (stereo unspecified),x,x,x,-23.0,x
COc1ccc2c(c1)C(=NN)c1cc(OC)ccc1-2,-1.8,-34.5,-13.1,47.0*,-0.7
SMILES,FadD28 FP inh,PrP 5UTR inh,PrPC surface inh,PriA SSB inh,Vc quorum ag
O=C(CC(c1ccccc1)c1ccccc1)Nc1ccc(Cl)cn1,-0.5,-24.3,28.6*,-23.4,x
O=C(NN=C1CCC(=NNC(=O)c2ccccn2)CC1)c1ccccn1,-2.5,-9.4,-6.2,85.4*,0.7
COc1ccc(Cn2ccnc2)cc1Br,0.8,-3.1,-7.6,-0.8,3.1
Oc1ccc(Cl)c2cccnc12,-0.7,2.0,-3.4,-3.7,i
COc1ccc(N2CCN(CCCNC(=O)C(=O)c3c[nH]c4ccccc34)CC2)cc1,-5.5,-14.2,-2.6,48.4*,-9.2
O=C(CNS(=O)(=O)c1ccc([N+](=O)[O-])cc1)N/N=C/c1ccc(O)cc1O,21.9*,x,-23.1,x,-0.3
CCC(C)n1c(NC(=O)c2ccccc2)c(C#N)c2nc3ccccc3nc21 (stereo unspecified),2.5,-7.9,-0.5,57.5*,-0.3
COc1ccccc1N1CCN(C(=O)c2csc3nc(-c4ccc(F)cc4)cn23)CC1,x,x,x,20.0*,x
CC(C)(C)C(=O)Nc1nsc(-c2ccccc2)n1,x,x,x,3.0,x
Cc1nn(C)c(=O)c2c1cnn2C(C)(C)C,x,x,x,-5.0,x
COc1ccc(CNC(=O)COc2ccc(OC)cc2)cc1,21.9*,-19.2,10.1,3.3,i
